This is an account of results in PubChem BioAssay.

Broadly, the inhibition is the change of the read-out against control, counted positive when it falls.

Results filed as inconclusive are left out. Calls of active or inactive are those of the source.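 How the source made its calls, unless noted: active means GFP signal, as percent of the solvent control, above the screen mean plus 3 SD, about 149; inconclusive means no reading because the compound's own fluorescence upset strain identification; inactive means the rest.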

A short description of test [1]: yeast TOR pathway RPL19A-GFP modulators, primary screen, cell-based, S. cerevisiae, multiplex flow cytometry (AID 1862; in the data active means percent of DMSO control GFP below about 86%;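 further: lower values mimic rapamycin by blocking the RPL19A rise seen in DMSO cells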). Conditions: S. cerevisiae RPL19A-GFP strain, flow cytometry fluorescence, 3 h; at 10 µM; stronger effect = lower value. (In general: Flow cytometry measures light scatter and fluorescence of single cells or particles in a stream.)
Test [2] in a line: modulators of MEP2-GFP levels in yeast, primary screen, S. cerevisiae, multiplex flow cytometry (AID 1867;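 active means GFP response, as percent of the DMSO control, above the screen-wide mean plus 3 SD, about 139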;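 further: median GFP channel fluorescence of barcode-gated MEP2-GFP cells measured by flow cytometry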). Particulars: S. cerevisiae MEP2-GFP strain, 3 h, at 10 µM, stronger effect = higher value, 100% means same as DMSO wells.
Test [3] is described as follows: modulators of CIT2-GFP expression in yeast, primary screen, S. cerevisiae, GFP fusion, multiplex flow cytometry (AID 1870;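 active means percent response above a set limit, the screen-wide mean plus 3 SD, cut at about 130% in these data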;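 further: barcoded CIT2-GFP strain pooled with four other GFP strains with rapamycin as positive control; median GFP fluorescence per well over plate mean of DMSO wells so 100% = DMSO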). Conditions: 3 h, at 10 µM, stronger effect = higher value.
Test [4] is described as follows: modulators of LAP4-GFP expression in yeast, primary screen, S. cerevisiae, multiplex flow cytometry (AID 1873). Particulars: 3 h, at 10 µM, stronger effect = higher value.
A short description of test [5]: modulators of AGP1-GFP expression in yeast TOR pathway, primary screen, cell-based, multiplex flow cytometry, S. cerevisiae (AID 1887;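 active means GFP signal above the screen-wide mean plus 3 SD, that is over about 124.5% of the solvent control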;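 further: AGP1-GFP fusion strain of S. cerevisiae within a five-strain barcoded multiplex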). Particulars: 3 h, at 10 µM, stronger effect = higher value.
Test [6] in a line: inhibitors of CD8+ T cell-vesicle binding, pilot screen, LFA-1/ICAM-1 modulator project, MLPCN validation set, flow cytometry (AID 2523;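 active means response below a set limit, under 55% cells CD8-positive and vesicle-bound, and CD8 cells' 90th-percentile brightness under 279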;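 on vesicle binding response: mean PE anti-B7-1 fluorescence of CD8+ cells relative to row control; 100% = QL9-loaded vesicles with DMSO vehicle in the same plate row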). Particulars: 2C mouse CD8+ T cells, at 7 µM, stronger effect = lower value; double positive events: measured here: CD8+/vesicle+ event percentage.
Test [7] concerns the target Integrin beta-1 (Homo sapiens) + Integrin alpha-4 (Homo sapiens) (UniProt P13612+P05556). The test can be described thus: inhibition of HUTS-21 binding to VLA-4, pilot screen, VLA-4 allosteric modulator project, U937 cells, HUTS-21 mAb, flow cytometry, validation set (AID 2674;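 active means inhibition above 50%, about 3 SD of the validation set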;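 further: antibody binding induced by the VLA-4 ligand LDV present at three times its Kd; 0% = LDV ligand with antibody and no compound and 100% = antibody without LDV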). Conditions: HUTS-21 LIBS mAb binding, at 6.7 µM, stronger effect = higher value, binding induced by LDV ligand.

The nature of test [8]: superoxide lowering in aged yeast cells, pilot screen, validation compound set (AID 2706;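 active means superoxide response below 65% of plate, a cut near 3 SD across the whole screen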;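 further: yeast exposed to compound for one week at 30 degrees C before staining; 100% = mean of all compound wells on the same plate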). Particulars: S. cerevisiae aging, superoxide DHE fluorescence; at 10 µM; stronger effect = lower value.
The target in test [9] is Beta-adrenergic receptor kinase 1 (Homo sapiens) (UniProt P25098). The test can be described thus: GRK2 binders displacing RNA aptamer, biochemical, validation, human GRK2, bead flow cytometry (AID 488806;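 active means aptamer binding inhibition above 30%, about 3 SD of noise from non-fluorescent compounds; inactive means inhibition at or below 30%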). Particulars: bead-bound GRK2, FAM-aptamer displacement, at 10 µM, stronger effect = higher value.
In test [10] the target is Beta-2 adrenergic receptor (Homo sapiens) (UniProt P07550). As to the kind of experiment: beta2AR agonists driving receptor internalization, pilot screen, cell-based, FAP fluorogen, flow cytometry, validation set (AID 504459;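 active means percent response above 42, roughly 3 SD of non-fluorescent test compounds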;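 further: agonist-driven loss of surface beta2AR via internalization measured by FAP dye flow cytometry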). Conditions: Am2.2-beta2AR cells, FAP surface receptor flow cytometry; at 10 µM; stronger effect = higher value.
For test [11], the target named is AP-2 complex subunit beta (Homo sapiens) (UniProt P63010). The test can be described thus: inhibitors of arrestin peptide binding to AP2, pilot screen, biochemical, validation set, GST-AP2 beads, flow cytometry (AID 504541;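 active means inhibition above 54%, about 3 SD of non-fluorescent compounds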;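 further: AP2 carries R879A mutation and is captured from E. coli lysate; bead-bound FITC arrestin peptide fluorescence measuring arrestin peptide binding to AP2; 0% = DMSO wells and 100% = excess unlabeled arrestin peptide control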). Particulars: FITC arrestin peptide, at 10 µM, stronger effect = higher value, AP2 beta2 appendage fragment, R879A mutant.
Test [12] can be described thus: yeast V-ATPase proton transport modulators, S. cerevisiae, pHLuorin, HTS validation (AID 504600; in the data active means response above about 15%;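 further: plate controls were DMSO for no effect and reference compound for full effect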). Particulars: S. cerevisiae pHLuorin cytosolic pH, at 10 µM, stronger effect = higher value.
In test [13] the test system is anti-desmoglein-3 scFv antibody binding to human DSG3. As to the kind of experiment: inhibitors of anti-DSG3 scFv binding to DSG3, pilot screen, biochemical, validation compound set, bead-based, flow cytometry (AID 588368;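 active means binding below the plate cutoff, the plate median minus 3 SD, with a reading above zero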;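 further: signal is the median channel fluorescence of bead-bound GFP antibody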). Conditions: Protein G beads, DSG3-Fc, scFv-GFP binding, at 10 µM, stronger effect = lower value.
Test [14] can be described thus: inhibitors of fungal efflux pumps CDR1, CDR2, MDR1, pilot screen, validation compound set, multiplex, phenotypic (AID 588506;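 active means efflux inhibition above 0.42, the validation set average plus 4 SD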;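 further: Nile Red retained in cells so higher fluorescence means more efflux inhibition; 0 = negative control wells and 1 = enniatin B 25 µM full block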). Particulars: S. cerevisiae pump-expressing triplex, Nile Red efflux flow cytometry; at 10 µM; stronger effect = higher value; the pumps come from Candida albicans.
The target of test [15] is ATP-binding cassette sub-family B member 6 (Homo sapiens) (UniProt Q9NP58). As to the kind of experiment: ABCB6 transporter inhibitors, pilot screen, K562-ABCB6 cells, flow cytometry, validation set (AID 588550;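 active means inhibition above the screen-wide mean plus 3 SD, about 51%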;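 further: 0% = DMSO wells and 100% = benzethonium chloride 70 µM positive control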). Conditions: K562-ABCB6 porphyrin accumulation, 1 h, at 10 µM, stronger effect = higher value.
Test [16] is described as follows: promoters of myeloid differentiation in arrested cells, primary screen, cell-based, GFP/MAC1 double positive, flow cytometry, validation set (AID 588685;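 active means differentiation response of at least 50%, scaled between solvent and reference control, from cells with both markers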;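 further: compound exposure lasts four days before antibody staining and flow analysis; 0% = DMSO wells and 100% = 5 µM fulvestrant positive control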). Conditions: ER-HoxA9 marrow cells, stronger effect = higher value, normalized: vehicle 0, fulvestrant 100.

Sequence of ATP-binding cassette sub-family B member 6 (Homo sapiens) (Q9NP58 whole entry, looked up): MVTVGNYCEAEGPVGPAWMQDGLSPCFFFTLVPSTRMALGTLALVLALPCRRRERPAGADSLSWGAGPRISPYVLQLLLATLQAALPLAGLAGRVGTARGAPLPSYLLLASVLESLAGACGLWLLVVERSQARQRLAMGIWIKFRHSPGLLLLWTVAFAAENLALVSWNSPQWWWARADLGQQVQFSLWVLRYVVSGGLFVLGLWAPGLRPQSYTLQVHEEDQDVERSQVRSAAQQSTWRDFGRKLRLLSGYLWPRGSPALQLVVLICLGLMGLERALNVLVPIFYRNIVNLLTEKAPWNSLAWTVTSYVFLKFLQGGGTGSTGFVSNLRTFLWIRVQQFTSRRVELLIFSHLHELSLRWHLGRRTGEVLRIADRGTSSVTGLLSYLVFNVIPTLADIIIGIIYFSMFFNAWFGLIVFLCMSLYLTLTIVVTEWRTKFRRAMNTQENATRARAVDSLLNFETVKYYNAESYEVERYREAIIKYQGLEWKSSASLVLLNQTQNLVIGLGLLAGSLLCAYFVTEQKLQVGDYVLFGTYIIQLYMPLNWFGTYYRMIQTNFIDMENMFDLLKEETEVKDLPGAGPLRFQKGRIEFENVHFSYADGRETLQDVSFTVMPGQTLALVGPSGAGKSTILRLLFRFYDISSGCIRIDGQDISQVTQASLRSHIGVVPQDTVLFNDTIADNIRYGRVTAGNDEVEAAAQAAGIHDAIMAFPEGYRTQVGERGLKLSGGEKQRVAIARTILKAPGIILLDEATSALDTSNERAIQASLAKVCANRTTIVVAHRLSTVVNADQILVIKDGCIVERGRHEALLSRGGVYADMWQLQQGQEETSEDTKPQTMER
Sequence of AP-2 complex subunit beta (Homo sapiens) (P63010 whole entry, looked up, the tested form may be a part, one chain of several): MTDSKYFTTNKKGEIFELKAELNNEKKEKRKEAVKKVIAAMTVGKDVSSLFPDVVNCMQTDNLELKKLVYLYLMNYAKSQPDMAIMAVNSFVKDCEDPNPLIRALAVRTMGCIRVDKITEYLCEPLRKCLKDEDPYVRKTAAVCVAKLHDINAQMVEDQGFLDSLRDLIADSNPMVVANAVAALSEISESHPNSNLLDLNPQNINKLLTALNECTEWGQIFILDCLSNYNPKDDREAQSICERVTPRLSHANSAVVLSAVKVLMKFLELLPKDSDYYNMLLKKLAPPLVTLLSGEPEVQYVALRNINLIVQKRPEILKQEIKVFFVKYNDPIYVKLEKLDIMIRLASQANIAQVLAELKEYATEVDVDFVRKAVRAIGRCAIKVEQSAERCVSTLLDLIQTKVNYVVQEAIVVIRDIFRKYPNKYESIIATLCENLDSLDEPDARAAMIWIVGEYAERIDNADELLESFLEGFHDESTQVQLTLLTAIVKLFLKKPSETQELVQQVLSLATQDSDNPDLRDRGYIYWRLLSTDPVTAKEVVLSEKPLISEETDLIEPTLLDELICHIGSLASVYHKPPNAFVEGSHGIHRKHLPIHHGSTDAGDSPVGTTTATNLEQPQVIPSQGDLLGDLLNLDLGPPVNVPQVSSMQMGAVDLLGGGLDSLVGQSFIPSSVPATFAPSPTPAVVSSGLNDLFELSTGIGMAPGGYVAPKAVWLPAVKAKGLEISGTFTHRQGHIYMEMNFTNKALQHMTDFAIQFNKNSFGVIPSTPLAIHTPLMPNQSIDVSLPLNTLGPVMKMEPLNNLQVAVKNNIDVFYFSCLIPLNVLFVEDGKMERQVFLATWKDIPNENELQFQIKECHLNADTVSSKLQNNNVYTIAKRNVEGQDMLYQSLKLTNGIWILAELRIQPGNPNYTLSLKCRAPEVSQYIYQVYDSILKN
Sequence of Integrin beta-1 (Homo sapiens) + Integrin alpha-4 (Homo sapiens) (P05556 whole entry, looked up): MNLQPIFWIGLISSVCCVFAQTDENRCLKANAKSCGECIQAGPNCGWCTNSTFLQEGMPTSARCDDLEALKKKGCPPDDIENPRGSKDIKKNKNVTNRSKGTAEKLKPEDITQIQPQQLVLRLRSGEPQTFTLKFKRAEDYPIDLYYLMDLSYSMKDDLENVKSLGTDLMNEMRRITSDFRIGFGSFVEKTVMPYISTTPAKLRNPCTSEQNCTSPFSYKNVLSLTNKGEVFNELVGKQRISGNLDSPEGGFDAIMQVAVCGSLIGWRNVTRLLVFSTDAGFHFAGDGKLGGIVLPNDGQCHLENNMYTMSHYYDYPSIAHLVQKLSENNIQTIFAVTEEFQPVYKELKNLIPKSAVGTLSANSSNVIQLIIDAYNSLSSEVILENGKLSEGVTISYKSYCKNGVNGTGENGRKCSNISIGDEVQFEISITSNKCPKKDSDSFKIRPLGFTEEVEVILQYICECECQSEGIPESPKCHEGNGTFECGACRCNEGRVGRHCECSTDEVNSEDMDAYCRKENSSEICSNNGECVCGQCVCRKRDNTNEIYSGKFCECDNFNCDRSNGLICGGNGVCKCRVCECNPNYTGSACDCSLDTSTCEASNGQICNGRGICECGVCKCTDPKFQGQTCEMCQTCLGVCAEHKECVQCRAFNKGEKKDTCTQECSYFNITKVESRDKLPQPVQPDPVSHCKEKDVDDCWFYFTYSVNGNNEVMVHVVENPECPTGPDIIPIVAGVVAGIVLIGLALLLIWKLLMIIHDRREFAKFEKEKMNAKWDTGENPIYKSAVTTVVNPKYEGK
Sequence of Integrin beta-1 (Homo sapiens) + Integrin alpha-4 (Homo sapiens) (P13612 whole entry, looked up): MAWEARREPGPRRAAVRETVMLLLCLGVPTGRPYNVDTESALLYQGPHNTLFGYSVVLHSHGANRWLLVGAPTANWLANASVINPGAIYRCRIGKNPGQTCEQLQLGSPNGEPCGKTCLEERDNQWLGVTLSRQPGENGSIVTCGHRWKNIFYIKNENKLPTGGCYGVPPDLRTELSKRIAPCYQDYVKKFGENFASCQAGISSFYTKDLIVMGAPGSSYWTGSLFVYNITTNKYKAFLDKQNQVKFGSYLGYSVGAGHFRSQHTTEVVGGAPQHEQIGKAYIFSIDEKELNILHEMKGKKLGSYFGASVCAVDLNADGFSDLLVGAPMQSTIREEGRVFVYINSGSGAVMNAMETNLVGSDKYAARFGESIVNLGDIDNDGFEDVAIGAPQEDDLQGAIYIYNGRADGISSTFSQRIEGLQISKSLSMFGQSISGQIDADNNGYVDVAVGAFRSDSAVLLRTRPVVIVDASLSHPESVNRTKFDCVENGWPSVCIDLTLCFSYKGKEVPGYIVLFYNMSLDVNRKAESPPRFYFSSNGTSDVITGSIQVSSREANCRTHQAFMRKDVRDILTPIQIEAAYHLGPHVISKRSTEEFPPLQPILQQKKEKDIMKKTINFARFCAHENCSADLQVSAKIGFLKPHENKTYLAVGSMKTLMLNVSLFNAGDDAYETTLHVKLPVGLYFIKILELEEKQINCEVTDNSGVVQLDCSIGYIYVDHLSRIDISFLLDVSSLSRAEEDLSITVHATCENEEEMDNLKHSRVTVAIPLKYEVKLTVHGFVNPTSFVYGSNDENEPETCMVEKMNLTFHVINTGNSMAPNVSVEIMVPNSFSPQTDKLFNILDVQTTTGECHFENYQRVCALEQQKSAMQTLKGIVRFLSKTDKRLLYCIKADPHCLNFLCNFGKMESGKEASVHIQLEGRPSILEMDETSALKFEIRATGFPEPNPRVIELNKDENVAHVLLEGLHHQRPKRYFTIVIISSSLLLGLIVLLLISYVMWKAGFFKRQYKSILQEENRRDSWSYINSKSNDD
Sequence of Beta-adrenergic receptor kinase 1 (Homo sapiens) (P25098 whole entry, looked up): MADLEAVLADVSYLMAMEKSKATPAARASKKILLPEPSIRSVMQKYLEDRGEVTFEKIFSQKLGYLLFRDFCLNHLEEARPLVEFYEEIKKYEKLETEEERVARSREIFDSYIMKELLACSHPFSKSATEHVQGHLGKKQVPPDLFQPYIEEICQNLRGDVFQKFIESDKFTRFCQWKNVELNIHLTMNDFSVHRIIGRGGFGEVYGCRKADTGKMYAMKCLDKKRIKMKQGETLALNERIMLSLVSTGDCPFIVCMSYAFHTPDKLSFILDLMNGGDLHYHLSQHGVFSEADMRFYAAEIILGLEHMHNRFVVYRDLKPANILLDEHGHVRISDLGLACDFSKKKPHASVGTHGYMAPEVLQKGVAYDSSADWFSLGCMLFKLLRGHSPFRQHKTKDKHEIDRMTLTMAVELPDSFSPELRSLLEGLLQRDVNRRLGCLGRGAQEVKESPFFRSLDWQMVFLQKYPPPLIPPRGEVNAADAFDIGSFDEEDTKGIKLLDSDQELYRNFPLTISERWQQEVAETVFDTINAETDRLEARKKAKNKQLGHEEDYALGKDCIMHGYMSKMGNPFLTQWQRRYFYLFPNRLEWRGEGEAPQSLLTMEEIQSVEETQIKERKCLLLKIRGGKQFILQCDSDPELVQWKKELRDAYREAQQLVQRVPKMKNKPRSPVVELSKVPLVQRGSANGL
Sequence of Beta-2 adrenergic receptor (Homo sapiens) (P07550 whole entry, looked up): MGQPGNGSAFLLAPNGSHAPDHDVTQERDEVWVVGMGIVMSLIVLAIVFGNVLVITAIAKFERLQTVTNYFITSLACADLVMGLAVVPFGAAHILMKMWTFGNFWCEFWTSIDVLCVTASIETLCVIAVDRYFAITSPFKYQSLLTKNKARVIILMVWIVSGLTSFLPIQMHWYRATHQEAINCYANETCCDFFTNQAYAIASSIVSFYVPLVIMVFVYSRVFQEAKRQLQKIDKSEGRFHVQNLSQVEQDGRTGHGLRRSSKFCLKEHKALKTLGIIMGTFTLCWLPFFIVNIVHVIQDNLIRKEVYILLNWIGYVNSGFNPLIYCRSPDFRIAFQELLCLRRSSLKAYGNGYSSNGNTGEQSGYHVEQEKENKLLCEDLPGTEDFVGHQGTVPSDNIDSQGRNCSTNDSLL

As to `CC1(C)CC(c2csc(N)n2)CCO1` (stereo not drawn), in test [1], the percent of DMSO control GFP was 103% (inactive). The figures for the GFP response vs DMSO in test [2] and in [4] were 106% (inactive) and 86.8% (inactive), respectively. Besides, in test [3], the percent response of DMSO control was 106% (inactive). Moreover, the GFP response, % of DMSO in [5] is 101% (inactive). In test [6], this compound displayed a double positive events of 65.9%. Besides, in test [6], the vesicle binding response was 915% (inactive). In addition, the inhibition was 1.62% (inactive) in test [7], 8.95% (inactive) in test [11] and -3% (inactive) in test [15]. Moreover, the superoxide response (% of plate) in test [8] is 101% (inactive). For the same compound, the aptamer binding inhibition in test [9] is 3% (inactive). Also, the values for the response in test [10] and in test [12] were -0.12% (inactive) and -0.04% (inactive), respectively. Also, the binding (% of control) in test [13] is 93.3% (inactive). In addition, the efflux inhibition (fraction of control) in [14] is -0.14 (inactive). The differentiation response in test [16] was -4.64% (inactive).
Turning to `Cc1cc(=O)c2c(O)c(O)ccc2o1`, the percent of DMSO control GFP in test [1] was 102% (inactive). Further, the values for the GFP response vs DMSO in test [2] and in [4] were 107% (inactive) and 90.7% (inactive), respectively. The percent response of DMSO control in [3] was 98.9% (inactive). In test [5], the GFP response, % of DMSO is 101% (inactive). This compound also had a double positive events in [6] of 60.3%. Moreover, the vesicle binding response in test [6] is 30% (inactive). For the same compound, the inhibition was -7.72% (inactive) in test [7], -12.7% (inactive) in [11] and 7% (inactive) in [15]. Further, the superoxide response (% of plate) in test [8] is 105% (inactive). For the same compound, the aptamer binding inhibition in [9] was -4% (inactive). In addition, the results for the response in test [10] and in test [12] were 5.76% (inactive) and -0.09% (inactive), respectively. In test [13], the binding (% of control) is 98.5% (inactive). The efflux inhibition (fraction of control) in test [14] was -0.07 (inactive). Further, the differentiation response in test [16] is 9.04% (inactive).
For the compound `COc1ccc(C2C3CCCCC3(O)CCN2C(=O)c2cccs2)cc1` (stereo not drawn), in [1], the percent of DMSO control GFP was 102% (inactive). Also, the GFP response vs DMSO is 105% (inactive) in test [2] and 107% (inactive) in test [4]. The percent response of DMSO control in [3] was 97% (inactive). Moreover, the GFP response, % of DMSO in [5] is 107% (inactive). In test [6], the double positive events was determined as 61.4%. Besides, the vesicle binding response in test [6] is 376% (inactive). The results for the inhibition in test [7], in test [11] and in test [15] were -0.27% (inactive), -1.09% (inactive) and -4% (inactive), respectively. The superoxide response (% of plate) in test [8] is 102% (inactive). Further, the aptamer binding inhibition in [9] is 4% (inactive). In addition, the response was -26.4% (inactive) in test [10] and -1.21% (inactive) in test [12]. In test [13], the binding (% of control) was 99% (inactive). Besides, in [14], the efflux inhibition (fraction of control) was 0.12 (inactive). Moreover, the differentiation response in test [16] is -1.05% (inactive).
`CC(CN1c2ccccc2Sc2ccccc21)N(C)C` (stereo not drawn): in test [1], the percent of DMSO control GFP is 92.4% (inactive). For the same compound, the GFP response vs DMSO in test [2] is 117% (inactive); in test [4] it was 78.1% (inactive). Further, the percent response of DMSO control in [3] was 111% (inactive). For the same compound, the GFP response, % of DMSO in [5] is 94.9% (inactive). Further, the double positive events in test [6] worked out at 74.2%. For the same compound, in test [6], the vesicle binding response is 363% (inactive). Further, the inhibition is -2.27% (inactive) in test [7], 1.26% (inactive) in test [11] and 10% (inactive) in [15]. For the same compound, the superoxide response (% of plate) in test [8] was 84.2% (inactive). Besides, the aptamer binding inhibition in [9] is -3% (inactive). Also, the response in test [10] is -2.04% (inactive); in test [12], -2.78% (inactive). Further, the binding (% of control) in [13] is 97.2% (inactive). In addition, the efflux inhibition (fraction of control) in test [14] is -0.53 (inactive). In test [16], the differentiation response is -1.64% (inactive).
